Data from PubChem BioAssay AID1159580 (chemical genetic matrix, 2015).
In all, about 5,500 compounds went through this assay and about 2,000 (36%) were called active. Inconclusive results (about 18%) are left out. Rule as the data show it: active = normalized growth mostly below about 0.91 (no sharp cut-off); inconclusive = no clear call, values can overlap the other calls; inactive = mostly above about 0.92. This is one part of the list.

Test: chemical genetic growth profiling, strain panel (AID 1159580);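 also: tested at 20 µM; growth read once vehicle control cultures reached saturation at 30 °C; 1 = growth at the plate median or of vehicle wells; lower values mean less growth of the strain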
Conditions: growth OD

Measured: normalized growth

O=C(O)c1cc(=O)c2c(OCC(O)COc3cccc4oc(C(=O)O)cc(=O)c34)cccc2o1
inactive: S. cerevisiae deletion strains, locus YKL009W, strain mrt4, hits give low values 1.01 | S. cerevisiae deletion strains, locus YKL068W, hits give low values 1.01 | S. cerevisiae deletion strains, locus YKL085W, strain MDH1 (second series), hits give low values 1.03 | S. cerevisiae deletion strains, locus YKL085W, strain MDH1, hits give low values 1.03 | S. cerevisiae deletion strains, locus YKL160W, strain elf1, hits give low values 0.972 | S. cerevisiae deletion strains, locus YKL190W, strain CNB1, hits give low values 1 | S. cerevisiae deletion strains, locus YKR001C, strain vps1, hits give low values 1.02 | S. cerevisiae deletion strains, locus YKR026C, strain gcn3, hits give low values 0.968 | S. cerevisiae deletion strains, locus YKR091W, strain srl3, hits give low values 0.983 | S. cerevisiae deletion strains, locus YLL001W, strain dnm1, hits give low values 0.935 | S. cerevisiae deletion strains, locus YLL026W, hits give low values 0.991 | S. cerevisiae deletion strains, locus YLL041C, strain sdh2, hits give low values 0.973 | S. cerevisiae deletion strains, locus YLR027C, strain aat2, hits give low values 0.983 | S. cerevisiae deletion strains, locus YLR039C, strain RIC1, hits give low values 1 | S. cerevisiae deletion strains, locus YLR058C, strain SHM2, hits give low values 1.01 | S. cerevisiae deletion strains, locus YLR102C, strain apc9, hits give low values 1.02 | S. cerevisiae deletion strains, locus YLR113W, strain HOG1, hits give low values 0.998 | S. cerevisiae deletion strains, locus YLR221C, strain rsa3, hits give low values 1.02 | S. cerevisiae deletion strains, locus YLR258W, strain gsy2, hits give low values 0.983 | S. cerevisiae deletion strains, locus YLR262C, strain YPT6 (second series), hits give low values 0.933 | S. cerevisiae deletion strains, locus YLR262C, strain YPT6, hits give low values 1.05 | S. cerevisiae deletion strains, locus YLR268W, strain sec22, hits give low values 1.04 | S. cerevisiae deletion strains, locus YLR320W, strain mms22, hits give low values 0.985 | S. cerevisiae deletion strains, locus YLR330W, strain CHS5, hits give low values 1.01 | S. cerevisiae deletion strains, locus YLR342W, strain FKS1 (second series), hits give low values 1.01 | S. cerevisiae deletion strains, locus YLR342W, strain FKS1, hits give low values 0.95 | S. cerevisiae deletion strains, locus YLR357W, strain rsc2, hits give low values 1.01 | S. cerevisiae deletion strains, locus YLR370C, strain arc18, hits give low values 0.974 | S. cerevisiae deletion strains, locus YLR371W, strain rom2, hits give low values 1.02 | S. cerevisiae deletion strains, locus YLR384C, strain iki3, hits give low values 0.961 | S. cerevisiae deletion strains, locus YLR418C, strain cdc73, hits give low values 1.02 | S. cerevisiae deletion strains, locus YML016C, strain PPZ1, hits give low values 1.01 | S. cerevisiae deletion strains, locus YML032C, strain rad52, hits give low values 1.02 | S. cerevisiae deletion strains, locus YML120C, strain ndi1, hits give low values 0.966 | S. cerevisiae deletion strains, locus YML124C, strain tub3, hits give low values 1.01 | S. cerevisiae deletion strains, locus YMR058W, strain fet3, hits give low values 0.967 | S. cerevisiae deletion strains, locus YMR078C, strain ctf18, hits give low values 1.04 | S. cerevisiae deletion strains, locus YMR125W, strain sto1, hits give low values 0.99 | S. cerevisiae deletion strains, locus YMR129W, hits give low values 0.975 | S. cerevisiae deletion strains, locus YMR205C, strain PFK2, hits give low values 0.982 | S. cerevisiae deletion strains, locus YMR223W, strain ubp8, hits give low values 1.03 | S. cerevisiae deletion strains, locus YMR231W, strain pep5, hits give low values 0.971 | S. cerevisiae deletion strains, locus YMR307W, strain GAS1, hits give low values 1.09 | S. cerevisiae deletion strains, locus YNL067W, strain RPL9B, hits give low values 1.01 | S. cerevisiae deletion strains, locus YNL071W, strain lat1, hits give low values 0.989 | S. cerevisiae deletion strains, locus YNL128W, strain TEP1, hits give low values 1.02 | S. cerevisiae deletion strains, locus YNL183C, strain NPR1, hits give low values 0.952 | S. cerevisiae deletion strains, locus YNL209W, strain ssb2, hits give low values 1.01 | S. cerevisiae deletion strains, locus YNL233W, strain BNI4, hits give low values 1.02 | S. cerevisiae deletion strains, locus YNL248C, strain rpa49, hits give low values 1 | S. cerevisiae deletion strains, locus YNL250W, strain rad50, hits give low values 1.07 | S. cerevisiae deletion strains, locus YNL271C, strain bni1, hits give low values 1.03 | S. cerevisiae deletion strains, locus YNL298W, strain CLA4, hits give low values 1.01 | S. cerevisiae deletion strains, locus YNL307C, strain MCK1, hits give low values 1.02 | S. cerevisiae deletion strains, locus YNL322C, strain KRE1 (second series), hits give low values 0.953 | S. cerevisiae deletion strains, locus YNL322C, strain KRE1, hits give low values 1.01 | S. cerevisiae deletion strains, locus YNR049C, strain mso1, hits give low values 0.967 | S. cerevisiae deletion strains, locus YNR052C, strain pop2, hits give low values 1.01 | S. cerevisiae deletion strains, locus YOL006C, strain TOP1, hits give low values 1.01 | S. cerevisiae deletion strains, locus YOL012C, strain htz1 0.937 | S. cerevisiae deletion strains, locus YOL147C, strain pex11, hits give low values 1.03 | S. cerevisiae deletion strains, locus YOR001W, strain rrp6, hits give low values 0.936 | S. cerevisiae deletion strains, locus YOR061W, strain CKA2, hits give low values 1.01 | S. cerevisiae deletion strains, locus YOR069W, strain VPS5, hits give low values 1.01 | S. cerevisiae deletion strains, locus YOR070C, strain gyp1, hits give low values 0.987 | S. cerevisiae deletion strains, locus YOR080W, strain dia2, hits give low values 0.968 | S. cerevisiae deletion strains, locus YOR083W, strain WHI5, hits give low values 0.961 | S. cerevisiae deletion strains, locus YOR106W, strain vam3, hits give low values 0.957 | S. cerevisiae deletion strains, locus YOR136W, strain idh2, hits give low values 1.03 | S. cerevisiae deletion strains, locus YOR144C, strain elg1, hits give low values 1.02 | S. cerevisiae deletion strains, locus YOR184W, strain ser1, hits give low values 1.03 | S. cerevisiae deletion strains, locus YOR231W, strain MKK1, hits give low values 1 | S. cerevisiae deletion strains, locus YOR265W, strain rbl2, hits give low values 0.984 | S. cerevisiae deletion strains, locus YOR270C, strain vph1, hits give low values 0.946 | S. cerevisiae deletion strains, locus YOR290C, strain snf2, hits give low values 1.02 | S. cerevisiae deletion strains, locus YOR316C, strain cot1, hits give low values 1.03 | S. cerevisiae deletion strains, locus YPL051W, strain arl3, hits give low values 0.99 | S. cerevisiae deletion strains, locus YPL055C, strain LGE1, hits give low values 1.01 | S. cerevisiae deletion strains, locus YPL078C, strain atp4, hits give low values 0.933 | S. cerevisiae deletion strains, locus YPL106C, strain sse1, hits give low values 1 | S. cerevisiae deletion strains, locus YPL240C, strain hsp82, hits give low values 1 | S. cerevisiae deletion strains, locus YPL241C, strain CIN2, hits give low values 1.01 | S. cerevisiae deletion strains, locus YPL256C, strain CLN2, hits give low values 1 | S. cerevisiae deletion strains, locus YPR119W, strain clb2, hits give low values 1.03 | S. cerevisiae deletion strains, locus YPR141C, strain kar3, hits give low values 1.03 | S. cerevisiae deletion strains, locus YPR163C, strain tif3, hits give low values 1.02 | S. cerevisiae deletion strains, locus YPR167C, strain met16, hits give low values 1.03 | S. cerevisiae deletion strains, strain wtn01, hits give low values 0.999 | S. cerevisiae strains, strain wild type, hits give low values 1.01
